High-throughput results (PubChem)
The list is not random: actives were taken first. Their share in the collection is about 1.4%.
BRCA1 expr up: activators of BRCA1 expression; 380,000 tested, 1.1% active; Potency, µM (series often up to 46.1 µM), for inactives: top-dose activation, most hits filed as activators; AID 624202; MCF7-BRCA1-FFLuc reporter, luminescence, 48 h; response scale: scaled: vehicle 0%, 10 µM genistein 100%; further: potency means the concentration at half of the fitted maximal effect; nearly all actives have a fitted effect of over 80% in size
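MCF7-BRCA1-FFLuc cells, 2000/well in phenol-red-free MEM, attached 2 h then treated 48 h at 37 C. Luciferase luminescence read 15 min after reagent; normalized to genistein maximum activation (10microM) and DMSO, concentration-response fitted.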
TSHR antag: human thyrotropin receptor antagonism | P16473 | TSHR-expressing cells, TSH-stimulated cAMP HTRF, 2 h; hits give low values | activity change, negative = inhibition, % at 11.5 µM | 330,000 tested, 0.2% active;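 active means activity change below a set negative limit, meaning inhibition stronger than a set level, cut at about -70% in these data; inconclusive means activity change between two set negative limits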; further: on the % scale 0 is the no-effect control and ±100 the full control effect
Target sequence (P16473 whole entry, looked up): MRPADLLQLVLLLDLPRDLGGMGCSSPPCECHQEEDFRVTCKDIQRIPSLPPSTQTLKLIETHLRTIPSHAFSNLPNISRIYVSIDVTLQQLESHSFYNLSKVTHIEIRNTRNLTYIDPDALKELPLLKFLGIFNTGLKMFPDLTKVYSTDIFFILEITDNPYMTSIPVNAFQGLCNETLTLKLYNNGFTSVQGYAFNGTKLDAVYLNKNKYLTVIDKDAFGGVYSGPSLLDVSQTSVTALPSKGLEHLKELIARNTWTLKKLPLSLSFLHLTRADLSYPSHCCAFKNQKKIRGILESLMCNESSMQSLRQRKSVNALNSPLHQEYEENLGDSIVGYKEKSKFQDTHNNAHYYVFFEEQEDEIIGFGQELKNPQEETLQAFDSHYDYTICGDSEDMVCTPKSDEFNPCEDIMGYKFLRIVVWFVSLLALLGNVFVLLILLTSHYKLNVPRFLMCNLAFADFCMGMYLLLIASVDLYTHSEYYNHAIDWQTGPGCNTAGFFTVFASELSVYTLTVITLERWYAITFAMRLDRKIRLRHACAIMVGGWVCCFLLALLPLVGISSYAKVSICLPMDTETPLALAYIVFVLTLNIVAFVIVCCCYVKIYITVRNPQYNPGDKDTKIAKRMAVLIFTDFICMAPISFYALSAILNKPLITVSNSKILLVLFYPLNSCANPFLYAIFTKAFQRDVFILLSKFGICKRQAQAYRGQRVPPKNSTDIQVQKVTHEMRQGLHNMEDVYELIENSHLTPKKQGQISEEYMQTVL
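TSHR-expressing cells were treated with compounds, then stimulated with TSH at EC80 (4nM final) for 2 hours at 37 deg C. Cellular cAMP was measured by HTRF competition between lysate cAMP and cAMP-d2 for a cryptate-labelled anti-cAMP antibody.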
GLS inhibitor: glutaminase GLS (human) inhibition | O94925 | AID 624170 | Potency, µM (top dose mostly 45.5 µM), for inactives: at the top dose activity change, negative = inhibition, hits mostly inhibitors | GLS enzymatic activity, qHTS titration | 410,000 tested, 0.21% active; further: potency means the concentration at half of the fitted maximal effect; on the % scale 0 is the no-effect control and ±100 the full control effect
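Read-out is an Amplex red fluorescence increase coupled through glutamate oxidase and HRP, measured before and after 30 min room-temperature incubation. hKGA is in 45 mM KH2PO4 (pH 8.2) with 0.02% Tween-20; glutamine added as 1mM solution.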
TCR act: T cell receptor activation. primary human leukocytes, anti-CD3, IL-2 HTRF, 48 h. Potency, µM (top dose mostly 9.22 µM), inactives show top-dose activation of IL-2 secretion, usual class: activators. 330,000 tested, under 10 active; further: % of control where 0% means no effect
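Primary human leukocytes were stimulated with a-CD3 beads plus compounds for 48 hr without co-stimulation; secreted IL-2 was quantified by HTRF using a-IL-2-K (europium cryptate) and a-IL-2-d2, excited at 320nm with acceptor emission read at 665nm.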
p53 reactivation: mutant p53 re-activation in reporter cells; H1299 p53-A138V BP100-luciferase reporter, luminescence, 24 h; Potency, µM (titrated, usually from 92.2 µM), for the others: top-dose activity change, positive = activation, actives largely listed as activators; AID 504706; 320,000 tested, 0.063% active; further: potency means the concentration at half of the fitted maximal effect; % of control where 0% means no effect; nearly all actives have a fitted effect of over 45% in size
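p53-null H1299 cells stably carrying temperature-sensitive p53-A138V and a BP100-luciferase reporter were pinned with compounds (4-point, 1:5 series) and held 24 hrs at 37 deg C. Luminescence was read 10 min after detection reagent.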
N370S GC mod: inhibitors or activators of N370S glucocerebrosidase for Gaucher disease | 330,000 tested, 0.092% active | N370S GC spleen homogenate, 4MU-glucoside fluorescence | Potency, µM (series often up to 59.4 µM), for the others: at the highest dose activity change, negative = inhibition, most hits filed as inhibitors | P04062;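 further: potency means the concentration at half of the fitted maximal effect; 0% = full enzyme activity and -100% = no enzyme basal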
The depositor's hits bear a star; ? = inconclusive; nt = no result given; [ ] = remark or other dose. Unless noted, the call rests on the fitted dose curve; in most records, active means well fitted curve in the direction sought with a large enough effect; inconclusive means small, poorly fitted or top-dose-only effect, or another doubt; inactive means no such curve, though single readings can be large; an effect the other way counts as inactive or inconclusive.

SMILES	BRCA1 expr up	TSHR antag	GLS inhibitor	TCR act	p53 reactivation	N370S GC mod
CCCc1nnc(NC(=S)Nc2ccccc2)s1	2.2µM*	1	4%	nt	6%	3%
Cc1ccc(O)c(N/C=C/C(=O)c2ccc(F)cc2)c1	6.3µM*	3	20%	3%	nt	1%
C=C[C@]1(C)C[C@@H](OC(=O)CO)[C@]2(C)C(C)CC[C@]3(CCC(=O)[C@H]32)[C@@H](C)[C@@H]1O (stereo partly drawn)	nt	nt	-5%	nt	nt	nt
CCc1ccc(NC(=O)CN(c2ccc(OC)cc2)S(=O)(=O)c2c(C)[nH]c(=O)[nH]c2=O)cc1	2%	-2	7%	-6%	27%	3.2µM*
COc1cc(C=O)c([N+](=O)[O-])cc1OC	nt	nt	nt	nt	nt	-15%
COc1ccc(C(=O)/C=C(\C)Nc2ccc3c(c2)OCO3)cc1	?	7	19%	-2%	?	7%
O=C1C(O)=C(O)C(=O)C(O)=C1O	nt	nt	20µM*	nt	nt	14%
CC(C)(C)c1cc(C(=S)N2CCN(CCO)CC2)cc(C(C)(C)C)c1O	0%	9	-22%	1%	-3%	18µM*
COC(=O)N/N=C\c1ccc(OC/C=C/c2ccccc2)cc1	7.1µM*	-4	1%	1%	13%	?
CC1CCC2(CC1)Nc1ccccc1C(=O)N2c1ccccc1 (stereo not drawn)	?	-1	-6%	5%	16%	29%
Clc1cccc(Cl)c1CNc1ccc(N2CCCC2)cc1	-47%	-7	7.1µM*	-1%	-4%	10%
O=C(Nc1ccccc1Cl)c1ccn[nH]1	13µM*	18	-4%	7%	13%	5%
CC(C)(C)C(=O)OCOC(=O)C1N2C(=O)CC2S(=O)(=O)C1(C)C (stereo not drawn)	nt	nt	-6%	nt	nt	nt
C[C@H]1O[C@H](O[C@H]2[C@H](O[C@@H]3CC[C@@]4(C)C(CC[C@]5(C)C4CC=C4[C@@H]6CC(C)(C)CC[C@]6(C(=O)O[C@@H]6O[C@H](CO)[C@@H](O)[C@H](O)[C@H]6O)CC[C@]45C)C3(C)C)O[C@H](C(=O)O)[C@@H](O)[C@@H]2O)[C@@H](O)[C@@H](O)[C@@H]1O (stereo partly drawn)	-22%	-15	?	-5%	-1%	0%
Cc1ccc(C2=N/C(=C/N3CCOCC3)C(=O)O2)cc1	8.9µM*	3	4%	2%	?	-1%
O=C(Nc1cccc(Cl)c1)Nc1nnc([C@@H]2C[C@H](O)[C@@H](CO)O2)s1	?	nt	2%	nt	nt	nt
CN1OC[C@@H]2CN[C@H](c3ccc(-c4cccc(F)c4)cc3)C[C@@H]21	11µM*	nt	1%	nt	nt	nt
C=NCc1cc2c(OC[C@@H](O)CNC(C)(C)C)cccc2[nH]1	nt	nt	nt	nt	nt	2%
COC(=O)C1(C(=O)OC)CC2=CCC3C(=O)N(c4ccccc4)C(=O)C3C2Cc2ccccc2[C@@H]1C[N+](=O)[O-] (stereo partly drawn)	nt	nt	nt	nt	nt	-6%
O=C(OCc1ccccc1)c1ccc(-c2nnn(Cc3ccccc3F)n2)cc1	nt	nt	0%	nt	nt	nt
COC(=O)c1cccc(CN2C(=O)C(C)Sc3ccc(C)cc32)c1 (stereo not drawn)	22%	nt	0%	nt	nt	nt
CCc1cc(C(C)=O)c(O)cc1OCCCCCC(C)(C)c1nn[nH]n1	nt	nt	nt	nt	nt	-14%
Cc1ccc(NC(=O)/C=C/c2ccc3c(c2)OCO3)nc1	1.6µM*	2	1%	-7%[46.1 µM]	nt	11%
COc1ccc(Cl)cc1C(=O)Nn1cnc2ccccc2c1=O	10%	9	3%	-18%	-3%	3%
O=c1[nH]c(/C=C/c2ccccn2)nc2ccccc12	27%	3	-9%	9%	11µM*	-14%
SMILES	BRCA1 expr up	TSHR antag	GLS inhibitor	TCR act	p53 reactivation	N370S GC mod
Cc1cccc2nc(CSc3ccc(Cl)cc3)cn12	4.5µM*	-6	-10%	1%	7%	-1%
COc1ccc(C2=NOC(C(=O)NCC(C)C)C2)cc1 (stereo not drawn)	?	0	-18%	-3%	1%	-3%
c1ccc(CNn2nnc3ccccc32)cc1	5µM*	nt	12%	nt	nt	nt
Cc1ccc(C(=O)c2coc3c2C(=O)C(=O)c2ccccc2-3)cc1	18µM*	-21	-2%	1%	2%	5%
CC(C)(O)C#Cc1ccc(C(=O)NC2CCCCC2)s1	11µM*	-7	0%	-31%	5%	-2%
C=CCn1cc(/C=N/Nc2nc3ccccc3[nH]2)c2ccccc21	-46%	2	?	-4%[46.1 µM]	32µM*	?
CN(c1nccc(=O)[nH]1)C1CCN(c2nc3ccccc3n2Cc2ccc(F)cc2)CC1	nt	nt	2%	nt	nt	nt
Cc1cc(C)n(C(=O)/C(C#N)=N\Nc2ccccc2[N+](=O)[O-])n1	3%	-12	-3%	-3%	14%	-11%
O=C(Nc1nccs1)c1ccc(NC(=O)c2ccco2)cc1	5µM*	-14	5%	-1%	?	3%
Cc1ccc(-c2nc3cnccn3c2Nc2ccc(C(C)C)cc2)o1	-7%	nt	nt	nt	nt	nt
Cc1cc(C)c(S(=O)(=O)NCCc2cc3ccc(C)cc3[nH]c2=O)c(C)c1	4%	nt	-7%	nt	nt	nt
CCSS(=O)(=O)c1cccc2cccnc12	-13%	-14	10µM*	8%	-12%	-6%
Cc1ccc(-c2cc3nccc(-c4cc([N+](=O)[O-])ccc4O)n3n2)cc1	-56%	nt	8.9µM*	nt	nt	nt
